Source: a collection of fitness landscapes (doi:10.1016/j.celrep.2020.107928)
The full ranking holds about 81,000 sequences; the median of “one-hybrid fitness for binding NBS DNA” is about -0.1, and the highest 2% start at about 0.36. The sample holds the highest values, similar sequences and a random draw of the others, so the mix is not that of the screen.

B1: Caulobacter ParB omega fusion; a variant is named by its letters at X, in order, B8GW30 (parent)
chain: MESVVVGEPGMSEGRRGLGRGLSALLGEVDAAPAQAPGEQLGGSREAPIEILQRNPDQPRRTFREEDLEDLSNSIREKGVLQPILVRPSPDTAGEYQIVAGERAWRAAQRAGLKTVPIMVRELDDLAVLEIGIIENVQRADLNVLEEALSYKVLMEKFERTQENIAQTIGKSXSHVANXMRLLXLPDEVQSYLVSGELTAXHARAIAAAADPVALAKQIIEGGLSVRETEALARKAPNLSAGKSKGGRPPRVKDTDTQALESDLSSVLGLDVSIDHRGSTGTLTITYATLEQLDDLCNRLTRGI

Variants of: B1
Assay: one-hybrid fitness for binding NBS DNA (the Noc-binding site; scaled: cognate 1, non-cognate 0); higher = stronger binding
Conditions: with NBS DNA site
In short: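 Caulobacter ParB libraries with four specificity codons randomised were screened by bacterial one-hybrid selection in the E. coli USO strain, using a HIS3 reporter whose site lies 19 bp from the promoter. Selection ran for 48 hours at 37°C on M9 lacking histidine, with 0.1 mM IPTG and 5 mM 3-AT. Plasmids were Illumina-sequenced before and after selection, three replicate libraries were pooled, and variants with under 10 reads were dropped. Fitness is the log change in each variant's read ratio to wild type, rescaled against the cognate and non-cognate sites.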

Variant | one-hybrid fitness for binding NBS DNA
ALLT | ≤ 0.2
QWRW | ≤ 0.2
HELN | ≤ 0.2
VNET | ≤ 0.2
TDND | ≤ 0.2
QYNF | ≤ 0.2
HKPS | ≤ 0.2
SLTE | ≤ 0.2
AVAW | ≤ 0.2
DTKR | 0.321
QTVR | 0.558
NTKR | 0.255
QTKR | 1.15
VQPA | ≤ 0.2
YAHE | ≤ 0.2
QHRP | 0.201
QHRD | 0.234
QHRS | 0.627
QHYH | ≤ 0.2
QHRH | 0.494
QHYS | 0.324

Variant | one-hybrid fitness for binding NBS DNA
SNPD | ≤ 0.2
YDCG | ≤ 0.2
IGGI | ≤ 0.2
EAAG | ≤ 0.2
QLAR | 0.478
QLAP | ≤ 0.2
QLIR | 0.294
QLPR | 0.232
QLRR | 0.943
QLFR | 0.329
QLER | 0.266
QLRD | ≤ 0.2
QLYR | 0.425
QLSR | 0.464
QLSN | ≤ 0.2
QLSP | ≤ 0.2
CSWC | ≤ 0.2
YYPG | ≤ 0.2
WYCF | ≤ 0.2
HGNS | ≤ 0.2
FIMG | ≤ 0.2

Variant | one-hybrid fitness for binding NBS DNA
PPDN | ≤ 0.2
GYQT | ≤ 0.2
DTTS | ≤ 0.2
TWKT | ≤ 0.2
SACG | ≤ 0.2
QLQD | ≤ 0.2
QLCP | ≤ 0.2
QLQR | 0.483
QLHP | ≤ 0.2
QLLR | 0.415
QLQH | ≤ 0.2
QLHH | ≤ 0.2
QLHR | 0.519
QLLS | ≤ 0.2
QLCR | 0.468
QLLP | ≤ 0.2
QLCD | ≤ 0.2
LLRD | ≤ 0.2
RCWE | ≤ 0.2
ILMW | ≤ 0.2
QNKK | ≤ 0.2

Variant | one-hybrid fitness for binding NBS DNA
WACV | ≤ 0.2
ARFF | ≤ 0.2
YTQC | ≤ 0.2
KEGR | ≤ 0.2
VEDR | ≤ 0.2
QLGN | ≤ 0.2
QLGD | ≤ 0.2
QLGR | 0.496
NTCV | ≤ 0.2
LCVN | ≤ 0.2
QTHG | 0.234
QIHT | 0.425
QTHT | 0.648
QTHC | 0.248
QLHT | 0.393
QPHT | ≤ 0.2
QFHT | ≤ 0.2
QCHT | 0.551
QLHG | ≤ 0.2
QIHK | ≤ 0.2
QIHN | ≤ 0.2
